This is an account of results in PubChem BioAssay (Tox21).

Results filed as inconclusive are left out. Unmarked numbers belong to inactive results. Activity calls are given as the source filed them. Unless noted, the call rests on the fitted dose curve; in most records, active means well fitted curve in the direction sought with a large enough effect in the repeat runs; inconclusive means weak or mixed curves; inactive means no such curve, though single readings can be large; an effect the other way counts as inactive or inconclusive.

A short description of experiment [1]: qHTS assay for identifying genotoxic compounds that show differential cytotoxicity against isogenic chicken DT40 cell lines with known DNA damage response pathways - wild type cell line (AID 743012). Further: nearly all actives have a fitted effect of over 60% in size. Further: potency means the concentration at half of the fitted maximal effect. In outline: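 Viability by ATP luminescence (CellTiter-Glo, 30 min RT) after 40 h compound treatment at 37 C/5% CO2, using 300 parental DNA repair-proficient DT40 cells per well.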

Experiment [2] is described as follows: qHTS assay to identify small molecule antagonists of the androgen receptor (AR) signaling pathway - cell viability counter screen (AID 743033; further: nearly all actives have a fitted effect of over 45% in size).
The nature of experiment [3]: qHTS assay to identify small molecule antagonists of the androgen receptor (AR) signaling pathway using the MDA cell line - cell viability counter screen (AID 743041; further: nearly all actives have a fitted effect of over 45% in size). In outline:
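In this qHTS counter assay, fluorescence intensity after CellTiter-Fluor addition indicated viability of MDA-kb2 AR-luc cells given compounds and R1881 for 16 h at 37C.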
On the technique in general: In qHTS, concentration-response curves come from the screen itself.

The nature of experiment [4]: qHTS assay to identify small molecule antagonists of the thyroid receptor (TR) signaling pathway - cell viability counter screen (AID 743064). Further: nearly all actives have a fitted effect of over 50% in size. Summed up: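 Counter screen for cytotoxicity: compound plus T3 (1 nM final) on GH3.TRE-Luc cells, 23.5 h at 37 °C, then fluorescence viability readout with CellTiter-Fluor.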
The nature of experiment [5]: qHTS assay to identify small molecule antagonists of the thyroid receptor (TR) signaling pathway (AID 743065). Further: nearly all actives have a fitted effect of over 55% in size. Further: potency means the concentration at half of the fitted maximal effect. Summed up: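 GH3.TRE-Luc rat pituitary cells carrying two TR response elements driving luciferase were plated for 4 h, given compound plus 1 nM T3 (final), and incubated 23.5 h at 37 C. ONE-Glo luminescence measured reporter inhibition; CellTiter-Fluor fluorescence tracked cytotoxicity.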

Experiment [6] concerns thyroid hormone receptor (rat, GH3 cells). Description: qHTS assay to identify small molecule agonists of the thyroid receptor (TR) signaling pathway (AID 743066; calls by dose curve).
The target in experiment [7] is Estrogen receptor (Homo sapiens) (UniProt P03372). Description: qHTS assay to identify small molecule antagonists of the estrogen receptor alpha (ER-alpha) signaling pathway (AID 743069; active means well fitted curve in the direction sought with a large enough effect in the signal ratio in the repeat runs, not every such curve was filed as active; the % refers to the signal ratio). Summed up: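 A 17beta-estradiol challenge was applied right after compound transfer to ER-alpha-UAS-bla HEK293 cells previously kept in charcoal-stripped serum. Plates stood 18 hr at 37C and 5% CO2; fluorescence was read following 2 hr FRET substrate loading at room temperature.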
Sequence of Estrogen receptor (Homo sapiens) (P03372 whole entry, looked up): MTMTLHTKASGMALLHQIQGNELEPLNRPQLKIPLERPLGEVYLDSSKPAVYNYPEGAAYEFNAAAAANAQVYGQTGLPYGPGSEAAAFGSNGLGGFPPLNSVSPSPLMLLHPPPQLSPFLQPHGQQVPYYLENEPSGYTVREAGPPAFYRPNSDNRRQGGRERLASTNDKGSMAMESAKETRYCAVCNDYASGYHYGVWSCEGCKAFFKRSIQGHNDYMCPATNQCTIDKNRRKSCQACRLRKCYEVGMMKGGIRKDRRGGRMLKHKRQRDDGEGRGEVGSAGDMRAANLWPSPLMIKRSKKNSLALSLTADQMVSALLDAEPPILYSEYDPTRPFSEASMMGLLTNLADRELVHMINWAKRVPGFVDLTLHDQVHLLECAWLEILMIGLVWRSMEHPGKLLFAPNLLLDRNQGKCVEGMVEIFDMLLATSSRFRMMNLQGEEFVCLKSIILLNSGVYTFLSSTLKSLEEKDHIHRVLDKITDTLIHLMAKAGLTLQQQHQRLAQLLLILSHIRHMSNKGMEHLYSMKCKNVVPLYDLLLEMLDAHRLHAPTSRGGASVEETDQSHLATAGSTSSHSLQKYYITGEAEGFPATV

Experiment [8] is described as follows: qHTS assay to identify small molecule antagonists of the estrogen receptor alpha (ER-alpha) signaling pathway - cell viability counter screen (AID 743074; calls by dose curve;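 further: HEK293 cells carrying ER-alpha-UAS-bla reporter stimulated with 17beta-estradiol; nearly all actives have a fitted effect of over 45% in size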).
For experiment [9], the target named is Estrogen receptor (Homo sapiens) (UniProt P03372). Nature of the experiment: qHTS assay to identify small molecule agonists of the estrogen receptor alpha (ER-alpha) signaling pathway (AID 743075; calls by dose curve;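 further: HEK293 GripTite cells with ER-alpha and UAS-driven beta-lactamase reporter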).
Experiment [10] shares this target. Description: qHTS assay to identify small molecule agonists of the estrogen receptor alpha (ER-alpha) signaling pathway using the BG1 cell line (AID 743079). Further: nearly all actives have a fitted effect of over 20% in size.
Experiment [11] can be described thus: qHTS assay to identify small molecule antagonists of the estrogen receptor alpha (ER-alpha) signaling pathway using the BG1 cell line (AID 743080; calls by dose curve;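 further: BG1 cells stimulated with 17beta-estradiol alongside compound; series mostly up to about 70 µM; nearly all actives have a fitted effect of over 25% in size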). In outline:
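Luminescence from a 4×ERE-luciferase reporter in BG1-Luc-4E2 cells served as read-out. Cells, pre-cultured 5 days in stripped-serum phenol-red-free medium, were exposed to compound with 17beta-estradiol co-stimulation for 21.5 h at 37 C.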

For a further experiment, the target named is Aromatase (Homo sapiens) (UniProt P11511). Description: qHTS assay to identify aromatase inhibitors (AID 743083). Further: series mostly up to about 70 µM; nearly all actives have a fitted effect of over 55% in size.
Sequence of Aromatase (Homo sapiens) (P11511 whole entry, looked up): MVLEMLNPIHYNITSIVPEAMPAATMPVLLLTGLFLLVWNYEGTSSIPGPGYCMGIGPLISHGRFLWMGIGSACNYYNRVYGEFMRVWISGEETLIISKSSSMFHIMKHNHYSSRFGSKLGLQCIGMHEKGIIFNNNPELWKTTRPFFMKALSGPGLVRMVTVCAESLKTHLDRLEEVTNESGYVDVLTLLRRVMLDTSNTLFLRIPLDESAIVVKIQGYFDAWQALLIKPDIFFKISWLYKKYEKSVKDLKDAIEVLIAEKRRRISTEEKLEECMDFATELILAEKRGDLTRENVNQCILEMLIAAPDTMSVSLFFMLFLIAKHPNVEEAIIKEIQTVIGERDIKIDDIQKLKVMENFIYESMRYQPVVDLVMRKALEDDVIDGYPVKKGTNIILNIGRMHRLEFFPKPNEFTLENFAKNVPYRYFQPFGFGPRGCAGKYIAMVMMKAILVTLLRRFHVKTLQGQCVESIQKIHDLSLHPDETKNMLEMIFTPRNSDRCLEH
Experiment [12] is described as follows: qHTS assay for identifying genotoxic compounds that show differential cytotoxicity against isogenic chicken DT40 cell lines with known DNA damage response pathways - Rev3 mutant cell line (AID 743014). Further: nearly all actives have a fitted effect of over 55% in size. Further: potency means the concentration at half of the fitted maximal effect.
Experiment [13] in a line: qHTS assay to identify small molecule antagonists of the estrogen receptor alpha (ER-alpha) signaling pathway using the BG1 cell line - cell viability counter screen (AID 743081).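 Further: compound given together with 17beta-estradiol as the ER stimulus; series mostly up to about 70 µM; nearly all actives have a fitted effect of over 45% in size.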
A short description of experiment [14]: qHTS assay for identifying genotoxic compounds that show differential cytotoxicity against isogenic chicken DT40 cell lines with known DNA damage response pathways - Rad54/Ku70 mutant cell line (AID 743015). Further: nearly all actives have a fitted effect of over 60% in size. Further: potency means the concentration at half of the fitted maximal effect.

As to `Cc1cc(O)c2c(c1)C(=O)c1cccc(O)c1C2=O`, the Potency result in experiment [1], in [4], in experiment [5], in experiment [6], in experiment [7] and in [8] was “inactive” each time. The Potency result in [9] and in [10] was “inactive” each time. Further, the compound was called inactive (in experiment [2]; in [3]; in experiment [11]; with Aromatase (Homo sapiens)).
Consider `O=c1[nH]c(=O)c2[nH]c(=O)[nH]c2[nH]1`, for which the Potency result in [1], in [12], in [4], in experiment [5], in [6] and in [7] was “inactive” throughout. Further, the Potency result in experiment [8], in experiment [9] and in [10] was “inactive” each time. In addition, the outcome (in experiment [2]; in [11]; in experiment [13]; with Aromatase (Homo sapiens)) was inactive.
`CCCCCCCCCCCCC1CO1` (centres undefined): the call (in experiment [2]; in experiment [3]; in experiment [11]; in [13]; in the experiment with Aromatase (Homo sapiens)) was inactive. Moreover, the Potency result in experiment [4], in experiment [5], in experiment [6], in experiment [7], in [8] and in experiment [9] was “inactive” in each case. For the same compound, the Potency result in [10] was “inactive”.
With `CCCO`, the Potency entry in experiment [1], in experiment [12], in experiment [14], in experiment [5], in experiment [6] and in experiment [7] was “inactive” throughout. Also, the Potency result in experiment [8], in [9] and in experiment [10] was “inactive” throughout. Besides, the result (in experiment [2]; in experiment [3]; in experiment [11]; in experiment [13]; with Aromatase (Homo sapiens)) was inactive.
Turning to `Cc1ccc(S(=O)(=O)NC(=O)NC2CCCCCCC2)cc1`, the Potency result in experiment [1], in experiment [12], in [14], in experiment [5], in experiment [6] and in experiment [8] was “inactive” throughout. For the same compound, the outcome (in experiment [2]; in experiment [3]; in [13]; with Aromatase (Homo sapiens)) was inactive.
For the compound `C=CCOc1cc(Cl)ccc1C(=O)NCCN(CC)CC`, the Potency in [1] was 15 µM (active); in experiment [12], 29.8 µM (active); in experiment [5], 13.3 µM (active). In addition, the result (in [2]; in experiment [13]; with Aromatase (Homo sapiens)) was inactive. Also, the Potency entry in [6] and in experiment [8] was “inactive” in each case.
With `O=C(Nc1cccc(C2=NCCN2)c1)Nc1cccc(C2=NCCN2)c1`, the Potency was 11.9 µM (active) in experiment [1] and 18.8 µM (active) in experiment [14]. Besides, the compound was called inactive (in [2]; in experiment [3]; in [11]; in experiment [13]; in the experiment with Aromatase (Homo sapiens)). Also, the Potency result in experiment [4], in [7], in [8] and in [9] was “inactive” throughout.
On to `CC(=O)/C=C/c1ccco1`, for which the Potency result in experiment [1], in experiment [12], in experiment [14], in [5], in experiment [6] and in [7] was “inactive” throughout. The Potency result in experiment [8], in experiment [9] and in experiment [10] was “inactive” in each case. Moreover, the compound was classed as inactive (in [2]; in experiment [11]; in experiment [13]; with Aromatase (Homo sapiens)).
`COc1cc2c3cc1Oc1cc(ccc1O)C[C@@H]1c4c(cc(OC)c(O)c4Oc4ccc(cc4)C[C@@H]3N(C)CC2)CC[N+]1(C)C`: the Potency result in experiment [1], in experiment [12], in [5], in experiment [6] and in experiment [8] was “inactive” throughout. The outcome (in experiment [2]; in experiment [3]; in [13]; with Aromatase (Homo sapiens)) was inactive.
For the compound `CCN(Cc1cccc(S(=O)(=O)O)c1)c1ccccc1`, the Potency result in experiment [14], in experiment [4], in experiment [5], in [6], in experiment [7] and in experiment [8] was “inactive” throughout. In addition, the Potency result in [9] and in experiment [10] was “inactive” each time. In addition, the call (in experiment [2]; in experiment [11]; in [13]; with Aromatase (Homo sapiens)) was inactive.
For the compound `C[C@H]1O[C@H](O[C@H]2[C@H](O)[C@@H](O)[C@@H](O[C@H]3[C@H](O)[C@@H](O)[C@H](O)O[C@@H]3CO)O[C@@H]2CO)[C@H](O)[C@@H](O)[C@@H]1N[C@H]1C=C(CO)[C@@H](O)[C@H](O)[C@H]1O`, the Potency entry in [1], in experiment [12], in experiment [14], in [5], in experiment [6] and in experiment [8] was “inactive” each time. In addition, the call (in experiment [2]; in experiment [3]; in [13]; in the experiment with Aromatase (Homo sapiens)) was inactive.
